These results are taken from the OligoGym collection.

Some targets named below: SULT6B1; SULT1A2; SUN1; SURF1.
Common to all, as to assay: pooled miR-30 sensor sort-seq; sequence = guide strand
Holding throughout (settings): shRNA
Also: reference of the scale not given here.

Consider TTATTCTCGAAGATAGACCCAG, for which the sensor-assay potency score (higher = more potent) with SULT6B1 is -0.349.

Sequence TTTATTCTGGAGCCTCTTGGTC came in with a sensor-assay potency score (higher = more potent) with SULT1A2 of -0.833.

In the case of TTGTTGTTCTGGCCGCTCGGTT, the sensor-assay potency score (higher = more potent) with SUN1 was -1.37.

The sequence TTCTTCAGGGAGACAGCGCTGC returned a sensor-assay potency score (higher = more potent) with SUN1 of -0.739.

As to TCCAGCCATGAACTTCTCCAGG, the sensor-assay potency score (higher = more potent) with SULT1A2 is -1.76.

In the case of TACCAGTAGCACATGATCCAGC, in the assay with SURF1, the sensor-assay potency score (higher = more potent) was -0.00567.

TATTCTCGAAGATAGACCCAGG: in the assay with SULT6B1, the sensor-assay potency score (higher = more potent) was -0.373.

TTTTCTAATCCATAGACGGCGA came in with a sensor-assay potency score (higher = more potent) with SUN1 of -0.893.

In the case of TTAAACCACAGGTAGGATGTAG, the sensor-assay potency score (higher = more potent) in the assay with SURF1 was -0.235.

Turning to TTGTTTGTGCTTCTGCGCTGTT, the sensor-assay potency score (higher = more potent) with SUN1 was -0.561.

Turning to TATTAATTCACTGACAATGTGG, the sensor-assay potency score (higher = more potent) in the assay with SULT6B1 was -0.366.

Take TATGAACTTAACATTGTCGCCA: the sensor-assay potency score (higher = more potent) in the assay with SULT6B1 turned out to be 0.543.

In the case of TTGAAATACTGCATTATCCAGG, the sensor-assay potency score (higher = more potent) with SURF1 is -0.184.

With TAGAATAAACTCTCGACACGGG, in the assay with SUN1, the sensor-assay potency score (higher = more potent) was -0.0133.

TGGAATATCGGGGACATCGTTG registered a sensor-assay potency score (higher = more potent) with SULT6B1 of -1.15.

As to TAGGAAACCGCCACATCCTTTG, the sensor-assay potency score (higher = more potent) with SULT1A2 is -0.928.

For TTCAGGATTCACTTTCTTCCTG, in the assay with SURF1, the sensor-assay potency score (higher = more potent) was -0.13.

In the case of TTGGAAAGCTGTGTCGTCGGGT, the sensor-assay potency score (higher = more potent) with SUN1 worked out at 0.562.

TAATTTGTCATAGTGGAGGTGA: the sensor-assay potency score (higher = more potent) with SULT6B1 was determined as 0.271.

Take TGAACTTAACATTGTCGCCATC: the sensor-assay potency score (higher = more potent) with SULT6B1 was -1.22.

The sequence TTTGTTGTTCTGGCCGCTCGGT gave a sensor-assay potency score (higher = more potent) with SUN1 of -0.815.

On to TTTTTCAGAGTCTCCATCCCTG, for which, in the assay with SULT1A2, the sensor-assay potency score (higher = more potent) was -0.0359.

The sequence TGGGACTTTGAACTCAAGGAAG yielded a sensor-assay potency score (higher = more potent) in the assay with SULT1A2 of -1.59.

As to TAATTCACTGACAATGTGGAGA, in the assay with SULT6B1, the sensor-assay potency score (higher = more potent) is -0.0659.

TATAATATGAACTTAACATTGT yielded a sensor-assay potency score (higher = more potent) with SULT6B1 of -0.395.

For TAATATGAACTTAACATTGTCG, the sensor-assay potency score (higher = more potent) with SULT6B1 amounted to 0.349.

As to TTTTGGTTTCGTAAGTTTCAGA, in the assay with SUN1, the sensor-assay potency score (higher = more potent) was -0.848.

Consider TGTCCTTTCATGAACTGTCTGA, for which, in the assay with SULT6B1, the sensor-assay potency score (higher = more potent) is 0.266.

In the assay with SUN1, TTCAGGGAGACAGCGCTGCTGG came in with a sensor-assay potency score (higher = more potent) of -1.01.

In the assay with SULT1A2, TGGTCCATGAACTCCCGGCGGA displayed a sensor-assay potency score (higher = more potent) of -1.53.
